This passage reports inhibition results from PubChem BioAssay AID2148 (The Scripps Research Institute Molecular Screening Center, 2009).

SMILES strings stand for the structures. The campaign covered roughly 2,400 compounds. About 1,500 (62%) were called active. Rule as the data show it: active = inhibition above about 22%; inactive = the rest. So high a share suggests a set chosen from earlier hits. A selection follows.

This test has as its target Melanin-concentrating hormone receptor 1 (Homo sapiens) (UniProt Q99705). The test can be described thus: antagonism of human MCHR1 receptor – cell-based, fluorescence, counter-screen for GPR7 antagonist project (AID 2148).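 Also: 0% = vehicle with agonist and 100% = vehicle without agonist.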 The settings on record: MCHR1-expressing cells, fluorescence antagonist assay; at 4.4 µM; stronger effect = higher value. (In general: A counterscreen serves to expose hits that act by an unwanted route or on another target.)
As to `CCc1ccc2nc(N(CCCN(C)C)C(=O)c3ccc4c(c3)OCCO4)sc2c1`, the inhibition was 31.3% (active).
The value for `CCn1c2ccc(F)cc2c2nnc(SCCN3CCOCC3)nc21` was -2.62% (inactive).
The value for `Cc1ccc(NC2=C(Cl)C(=O)OC2OC(=O)c2ccccc2C)cc1` (configuration not stated) was 39.7% (active); that for `Cc1c(CCO)c(=O)n(-c2ccccc2)n1S(=O)(=O)c1ccc(F)cc1` was -12.3% (inactive); that for `Cc1ccc(O)c(NC(=S)NC(=O)COc2ccc(Br)cc2)c1` was 83.8% (active).
The value for `COc1ccc(C(=O)CSc2nnc(COc3ccccc3)n2Cc2ccco2)cc1` was 38.8% (active); that for `CC1CN(C(=O)CCC(=O)NCCCN2CCC(Cc3ccccc3)CC2)c2cc(Cl)ccc2O1` (configuration not stated) was 49.6% (active); that for `Fc1ccc(-c2ccc(-c3nn4c(-c5ccco5)nnc4s3)o2)cc1` was 12.7% (inactive).
With `CC(NCc1ccccc1OC1CCCC1)c1ccccc1` (configuration not stated), the inhibition was 33% (active).
On to `CCN1CCN(c2c(Cl)cccc2NC(=O)c2ccc(Br)o2)CC1`, for which the inhibition is 21% (inactive).
The figure for `Cc1ccccc1Nc1nnc(SCC(=O)c2cc3ccccc3o2)s1` is 10.6% (inactive); for `CCOc1ccc(C(=O)NC(=S)Nc2ccc(N3CCOCC3)c(Cl)c2)cc1[N+](=O)[O-]` it is 24.7% (active).
As for `COc1ccc(C2Nc3ccccc3C(=O)N2Cc2ccccc2)cc1Cn1nnc2ccccc21` (configuration not stated), the inhibition was 32.1% (active).
The value for `Cc1ccc(S(=O)(=O)n2cnc3ccccc32)c(C)c1` was -5.48% (inactive).
The value for `CC1(C)CC(CNCCC(c2ccc(F)cc2)c2ccco2)CCO1` (configuration not stated) was 23.9% (active); that for `COc1ccccc1N(C(=O)Cn1nnc2ccccc21)C(C(=O)NCc1ccco1)c1ccc(C)o1` (configuration not stated) was 25.9% (active); that for `O=C(Cc1ccc(Cl)cc1)NC(=S)Nc1ccccc1O` was 96.4% (active).
The value for `CN(c1ccccc1)S(=O)(=O)c1ccc(C(=O)NCCc2ccccc2)cc1` was 11.5% (inactive); that for `O=S(=O)(c1ccc(OCC(O)CN2CCN(c3ccccc3Cl)CC2)cc1)N1CCOCC1` (configuration not stated) was 38.9% (active).
For the compound `COc1ccccc1Oc1ccc(S(=O)(=O)Nc2cccnc2)cc1`, the inhibition was 39.9% (active).
The figure for `COCCN(Cc1cc2cc3c(cc2nc1Cl)OCO3)C(=O)c1cccc(C)c1` is 37.5% (active).
The figure for `Nc1nnc(SCC(=O)Nc2ccc3nc(SCC(=O)Nc4ccccc4)sc3c2)s1` is 81.6% (active).
The value for `O=C(COc1ccccc1)NCc1ccc2c(c1)OCO2` was 1.89% (inactive); that for `CCc1c(C)nc2c(-c3ccccc3)c(C)nn2c1Nc1ccc(NC(C)=O)cc1` was 24.5% (active).
Take `Cc1ccc2[nH]cc(CCNC(=O)c3ccc([N+](=O)[O-])cc3)c2c1`: the inhibition is 49% (active).
As to `Cc1cc(Cl)ccc1OCCCC(=O)Nc1cccc(-n2cnnn2)c1`, the inhibition is 45.7% (active).
The figure for `O=C(CCc1ccccc1)Nc1ccc(NC(=O)C2CC2)nc1` is 4.99% (inactive); for `CS(=O)(=O)N(CC(O)Cn1c2ccccc2c2ccccc21)c1cccc2ccccc12` (configuration not stated) it is 41.7% (active).
The figure for `COc1ccc(OC)c(C(c2nnnn2C(C)(C)C)N2CCc3ccccc3C2)c1` (configuration not stated) is 47.3% (active); for `CC(C(=O)N1CCN(c2ccccc2F)CC1)c1ccc([N+](=O)[O-])cc1` (configuration not stated) it is 27.9% (active).
In the case of `CCCCCCCCCCOC(=O)Cn1c(COc2cccc(OC)c2)[n+](C)c2ccccc21`, the inhibition was 81.7% (active).
The figure for `COc1ccc(NS(=O)(=O)c2ccc(NC(=S)NC(=O)CC(C)C)cc2)cc1` is 58.1% (active); for `C=CCSc1nsc(NC(=O)Nc2cccc(C(C)=O)c2)n1` it is 68.9% (active); for `CC(=O)N1CCCc2cc(S(=O)(=O)N3CCCC(C(=O)N4CCN(c5cccc(Cl)c5)CC4)C3)ccc21` (configuration not stated) it is 71.3% (active).
Take `S=C(NCCc1ccccc1)Nc1ccccc1`: the inhibition is 33.6% (active).
Turning to `CN(C)CCCN(C(=O)c1ccc(S(=O)(=O)N2CCCc3ccccc32)cc1)c1nc2ccc(F)cc2s1`, the inhibition was 72.1% (active).
The figure for `O=C(CSCc1ccc([N+](=O)[O-])cc1)NCCSCc1ccccc1` is 28.9% (active); for `N#CC1=C(SCc2ccc(C#N)cc2)N=C(N)C(c2nc(-c3ccccc3)cs2)C12CCCCC2` (configuration not stated) it is 24.5% (active); for `Clc1ccc(-c2cc(C3CCNCC3)[nH]n2)c(Cl)c1` it is 35.6% (active).
The figure for `O=[N+]([O-])c1ccc(N(CCO)Cc2ccccc2)c([N+](=O)[O-])c1` is 15.3% (inactive); for `CC(=O)Nc1ccc(S(=O)(=O)N(C)CC(=O)NCCC2=CCCCC2)cc1` it is -1.52% (inactive); for `CCSc1nsc(NC(=O)Nc2cccc(C(C)=O)c2)n1` it is 62% (active).
Take `COc1cc(OC)c(-n2cc(-c3ccc(Cl)cc3)[nH]c2=O)cc1Cl`: the inhibition was 53.2% (active).
The figure for `COc1ccc(C(CCNCc2ccccc2F)c2ccc(F)cc2)cc1` (configuration not stated) is 42.1% (active).
As for `Cc1cccc(-c2nc3ccc(C(=O)NCCN4CCN(C)CC4)cc3nc2-c2cccc(C)c2)c1`, the inhibition was 34.7% (active).
As for `O=C(CC(=O)Nc1ccc(Cl)c(Cl)c1)N/N=C/c1ccc(O)cc1`, the inhibition was 12.4% (inactive).
The figure for `CN(c1cccc(NC(=O)Nc2ccc(Cl)cc2)c1)S(C)(=O)=O` is 67.3% (active).
In the case of `O=C(CN1C(=O)/C(=C/c2ccccc2F)Sc2ccccc21)NCc1cccnc1`, the inhibition is 63% (active).
The figure for `OC(CNCC1CCCO1)Cn1c2ccc(Br)cc2c2cc(Br)ccc21` (configuration not stated) is 81.1% (active); for `O=[N+]([O-])/C=C/c1ccc2c(ccn2Cc2ccccc2)c1` it is 104% (active).
The value for `COc1cc(OC)cc(C(=O)N[C@H](C(=O)OCC(=O)NC(C)c2ccccc2)C(C)C)c1` (some centres not stated) was 65% (active); that for `O=C(COc1ccc(S(=O)(=O)Nc2cccc(C(F)(F)F)c2)cc1)N1CCOCC1` was 28% (active); that for `CN(C)S(=O)(=O)N1CCC(Oc2cccc(C(=O)NCCCC3CCCC3)c2)CC1` was 90.4% (active).
The figure for `Cc1ccc(NC(=O)CN2CCC3(O)CCCCC3C2c2ccc3c(c2)OCO3)c(C)c1` (configuration not stated) is 24.9% (active); for `Cc1ccccc1NC(=S)NC(=O)Cc1ccc(Cl)cc1` it is 65.3% (active); for `Cc1ccc(NC(=O)CN2C(=O)NC(C)(c3ccc(Cl)cc3)C2=O)c(Br)c1` (configuration not stated) it is 6.97% (inactive).
In the case of `Cc1ccccc1CN1C(=O)c2ccccc2Sc2ccc(C(=O)NCCCN3CCOCC3)cc21`, the inhibition was 17% (inactive).
The figure for `C=CCNC(=O)COC(=O)c1ccccc1C(=O)N(C)C1CCCCC1` is -2.95% (inactive).
Consider `CCN(CC)Cc1c(C(=O)OC)nnn1-c1nonc1N`, for which the inhibition is 5.07% (inactive).
Take `O=C(NCCNc1ccc([N+](=O)[O-])cc1Cl)c1ccccc1F`: the inhibition was 35.2% (active).
The value for `Cn1c(=O)c([N+](=O)[O-])c(Oc2ccccc2)c2ccccc21` was 30.5% (active).
Take `O=C(Nc1nc(-c2ccc3c(c2)OCO3)cs1)c1ccncc1`: the inhibition is 67.8% (active).
The value for `CCN1CCN(c2ccc([N+](=O)[O-])cc2C(=O)c2ccc(Cl)cc2)CC1` was 41.1% (active); that for `CCC(C(=O)Nc1ccc(C(C)C)cc1)c1ccccc1` (configuration not stated) was 95.6% (active); that for `O=C(NC(=O)c1ccccc1)Nc1ccccc1O` was 14.3% (inactive).
The figure for `O=C(NCCCN1CCOCC1)c1ccc2c(c1)N(Cc1cccc(F)c1)C(=O)c1ccccc1S2` is 25.3% (active); for `COc1ccc(N=C2SC(C(=O)Nc3ccc(F)cc3)CC(=O)N2C)cc1` (configuration not stated) it is 3.76% (inactive); for `C=CCC1(CC=C)CCCN1C(=O)c1cc(COc2ccc(-n3cncn3)cc2)on1` it is 55.2% (active).
The value for `Clc1ccc(C2CC(c3cccs3)n3ncnc3N2)cc1Cl` (configuration not stated) was 15.5% (inactive).
As to `CCOC(=O)C1CSC(CC(=O)Nc2ccc(OCC)cc2)C(=O)N1` (configuration not stated), the inhibition was 3.62% (inactive).
The figure for `CCC(C)c1ccccc1NC(=O)CN(C)CC(=O)Nc1ccccc1SC` (configuration not stated) is 24.8% (active).
The value for `N=c1c2c(-c3ccccc3)c(-c3ccccc3)n(Cc3ccccc3)c2ncn1CCCO` was 38.1% (active); that for `CCOc1ncccc1C(=O)NCCc1ccc(OC)cc1` was 13.4% (inactive); that for `COc1cccc(CNCCc2c[nH]c3ccccc23)c1OCc1ccccc1F` was 83.6% (active).
The figure for `O=C(Nc1ccc2c(c1)OCO2)C1CC(c2c(F)cccc2Cl)=NO1` (configuration not stated) is 2.22% (inactive); for `CS(=O)(=O)Nc1cccc(C2=NN(S(=O)(=O)c3ccccc3)C(c3cccs3)C2)c1` (configuration not stated) it is 25.9% (active); for `Cc1ccc(C(=O)C[n+]2cc(-c3ccccc3)n3c2CCCCC3)cc1` it is 16.7% (inactive).
As for `CCc1ccc(NC(=O)c2ccc(Cn3cc([N+](=O)[O-])cn3)cc2)cc1`, the inhibition was 35.1% (active).
The value for `CN(C)CCCN(C(=O)c1ccc(S(=O)(=O)N2CCCCCC2)cc1)c1nc2ccc(Br)cc2s1` was 71.8% (active); that for `CCc1ccc(N(C(=O)c2csnn2)C(C(=O)NC2CCCCC2)c2ccncc2)cc1` (configuration not stated) was 17.6% (inactive); that for `CC(C)OCCCNc1ncnc2c1[nH]c1ccc(F)cc12` was 70.9% (active).
The value for `O=C(NCCCN1CCN(c2ccc(F)cc2)CC1)Nc1ccc([N+](=O)[O-])cc1` was 65.1% (active); that for `Cc1cc(OCc2ccc(C(=O)Nc3ccc(C(=O)O)cc3)o2)ccc1Cl` was 22% (active); that for `O=C(CCCN1CCc2[nH]c3ccc(F)cc3c2C1)c1ccc(F)cc1` was 44.6% (active).
The figure for `COCCCNC(=S)N1CCN(c2nc(-c3cccc(OC)c3)cs2)CC1` is 51.1% (active); for `COc1ccc(CS(=O)/C(Cl)=C(/Cl)C(=O)Nc2ccc(OC)nc2)cc1` (configuration not stated) it is 63.9% (active); for `Cc1ccc(SCc2cc(=O)[nH]c(N3CCCCC3)n2)cc1` it is -8.9% (inactive).
For the compound `Cc1cccc(CS(=O)(=O)c2ncc(Cl)c(C(=O)Nc3ccc(F)cc3)n2)c1`, the inhibition is 92.1% (active).
The value for `CCN1/C(=C\c2ccc3ccccc3[n+]2CC)Sc2cc(C)ccc21` was 42.9% (active).
On to `COc1ccc(NC(=O)C2CCC(CNS(=O)(=O)c3csc(C(N)=O)c3)CC2)cc1OC` (configuration not stated), for which the inhibition is 7.62% (inactive).
The value for `COc1cc(NC(=O)CN2C(=O)NC(C)(c3ccc(OC(F)F)cc3)C2=O)cc(OC)c1OC` (configuration not stated) was 28.4% (active); that for `COc1ccccc1CNC(=O)COc1ccc(C)nc1[N+](=O)[O-]` was -4% (inactive).

One may read the inhibition as the drop in the measured response relative to a control, in per cent.
